# In the library only some 2.3% were active in any assay of this set; here they are far more common.
# CHO-K1 Ca antag = nonselective inhibitor or artifact in parental CHO-K1 cells. inhibition, % at 3 µM. 360,000 compounds, 0.6% hits. ATP-induced calcium, Fluo-8 fluorescence. AID 602250;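 active means inhibition above a per-plate cutoff, the plate's mean sample inhibition plus 3 SD, cut at about 24% in these data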
# CHRM1 agonist = human M1 muscarinic receptor agonism; P11229; CHO-K1 hM1, Fluo-8 calcium fluorescence, agonist mode; 0% DMSO, 100% acetylcholine EC100; activation, % at 3 µM; 360,000 compounds, 0.33% hits;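 active means activation above the run's mean compound activation plus 3 SD, cut at about 16% in these data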;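 further: peak over basal fluorescence ratio within a 140 s kinetic read after compound addition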
# Target sequence (P11229 whole entry, looked up): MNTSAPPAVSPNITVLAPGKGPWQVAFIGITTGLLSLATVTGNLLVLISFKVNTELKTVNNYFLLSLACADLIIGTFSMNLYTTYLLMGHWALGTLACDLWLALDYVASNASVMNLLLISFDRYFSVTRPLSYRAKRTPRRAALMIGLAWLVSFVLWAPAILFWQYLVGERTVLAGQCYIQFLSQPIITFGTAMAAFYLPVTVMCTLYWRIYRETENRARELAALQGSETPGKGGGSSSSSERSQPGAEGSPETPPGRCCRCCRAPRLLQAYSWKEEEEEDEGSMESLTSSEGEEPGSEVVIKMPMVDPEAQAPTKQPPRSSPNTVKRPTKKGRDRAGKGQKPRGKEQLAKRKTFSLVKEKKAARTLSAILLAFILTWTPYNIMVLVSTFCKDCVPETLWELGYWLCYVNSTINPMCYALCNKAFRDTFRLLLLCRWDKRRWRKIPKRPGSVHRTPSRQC
# M1 ag parental = counter-screen for M1 agonists: effect in parental CHO-K1 cells. Fluo-8 calcium fluorescence; scaled to maximal ATP response, vehicle zero. activation, % at 3 µM. 360,000 compounds, 0.48% hits; in the data active means activation above about 15%;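 further: untransfected CHO-K1 host cells lacking M1 receptor as counterscreen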
# CHRM1 antagonist = antagonists of human M1 muscarinic receptor. inhibition, % at 3 µM. AID 588852. P11229. 360,000 compounds, 1.3% hits. CHO-K1 hM1, Fluo-8 calcium fluorescence, ACh EC80 antagonist;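 active means percent inhibition above its own plate's cutoff, namely the mean of that plate's compound wells plus 3 SD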;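 further: peak over basal fluorescence ratio during 140 s after agonist addition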
# CHO-K1 Ca PAM = M1 PAM counterscreen hit in parental CHO-K1 cells; activation, % at 3 µM; 360,000 compounds, 0.02% hits; ATP EC20, Fluo-8 calcium fluorescence; 0% at ATP EC20, 100% at ATP max;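 active means activation above the run cutoff, the mean activation of all test compounds plus 3 SD, cut at about 40% in these data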;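 further: peak over basal fluorescence ratio in a 140 s read after ATP addition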
# M1 PAM = human CHRM1 positive allosteric modulation. P11229. CHO-K1 hM1, Fluo-8 calcium fluorescence, ACh EC20; 0% = ACh EC20, 100% = maximal ACh. activation, % at 3 µM. 360,000 compounds, 0.088% hits. AID 588819; in the data active means activation above about 19%, passing the limit was not always enough
# Hits are given with their value; n = inactive.
SMILES,CHO-K1 Ca antag,CHRM1 agonist,M1 ag parental,CHRM1 antagonist,CHO-K1 Ca PAM,M1 PAM
COc1ccccc1C(C)NC(=O)c1ccc(NC(=O)CC2SC(N3CCCC3)=NC2=O)cc1 (stereo not drawn),n,n,n,n,n,n
CS(=O)(=O)N(Cc1ccccc1Cl)c1ccc(C(=O)NCc2ccccn2)cc1,n,n,n,n,n,n
Cc1c(C(=O)NCc2cccc([N+](=O)[O-])c2)sc(=O)n1Cc1ccccc1F,n,n,n,67,n,n
CCc1ccccc1OCCCCN1CCCCC1,n,n,n,35.8,n,n
O=C(CCn1c(=O)oc2ccccc21)NCc1ccc2c(c1)OCO2,n,n,n,n,n,n
S=c1[nH]nc(-c2ccncc2)n1/N=C/C(Cl)=C\c1ccccc1,n,39,n,n,n,n
CN(CC(=O)Nc1cccc(F)c1)C(=O)CN1C(=O)NC2(CCCC2)C1=O,n,n,n,n,n,n
CCCCSCCCNC(=O)c1ccc2c(c1)N(CC)C(=O)c1ccccc1S2=O (stereo not drawn),n,n,n,n,n,n
O=S(=O)(/N=S1\CC=CCN1S(=O)(=O)c1ccccc1)c1ccccc1 (stereo not drawn),n,38,35,n,n,n
CCOc1cccc2cc(C(=O)Oc3ccc(OC)cc3)c(=O)oc12,n,n,16,n,n,n
COc1cccc(CN2CCc3ccc(NC(=O)CCc4ccc(C)cc4)cc3C2)c1O,n,n,n,38,n,n
CC(C)[C@H](NC(=O)c1c(F)cccc1F)C(=O)Nc1cccc(Br)c1,n,n,19,n,n,n
CCOc1ccccc1NC(=O)CN(c1ccc(C)cc1)S(=O)(=O)c1c(C)n[nH]c1C,n,n,n,20,n,n
O=C(C1CCN(c2ncnc3c2nc2n3CCCCC2)CC1)N1CCN(c2ccc(F)cc2)CC1,n,30.1,n,n,n,n
CC1(C)CC(CCNC(=O)CCl)(c2ccccc2)CCO1 (stereo not drawn),n,n,n,n,n,n
CCC(=O)N1CCN(c2ccc(NC(=S)NC(=O)COc3ccccc3)cc2)CC1,n,n,n,30.0,n,n
CC[C@H](C)[C@H]1CNC(=S)N1CC1CCN(CCC23CC4CC(CC(C4)C2)C3)CC1,n,n,n,90,n,n
COC(c1ccc(Cl)cc1)(c1ccc(Cl)cc1)C(Oc1nc(C)cc(C)n1)C(=O)O (stereo not drawn),n,n,n,n,n,n
Cc1ccc(NC(=O)CSC2=C(C#N)C(c3ccco3)CC(=O)N2)cc1 (stereo not drawn),n,n,n,n,n,n
CCC[C@@H](CN1CCC[C@H]1CN1C(N)=NC[C@H]1CC(C)C)N1C[C@@H]([C@H](C)CC)N(CCCC2CCCC2)C1=N,n,n,n,59.3,n,n
CCOc1cc(C)c(S(=O)(=O)Nc2ccc3cn[nH]c3c2)cc1C,n,n,n,32,n,n
CCN(C(=O)c1ccc(S(=O)(=O)N(C)C)cc1)C(C)C(=O)Nc1ccc(C)cc1 (stereo not drawn),n,n,n,n,n,n
CC(C)C(=O)N[C@H]1CCC2C3CC=C4C[C@@H](O)CC[C@]4(C)C3CC[C@@]21C (stereo partly drawn),n,n,n,n,n,n
CCC1(c2ccc(F)cc2)NC(=O)N(CC(=O)Nc2ccc(N3CCCCC3)cc2)C1=O (stereo not drawn),n,16.8,n,n,n,n
CCOC(=O)c1ccc(NC(=O)c2ccc(C)c(S(=O)(=O)N3CCOCC3)c2)cc1,29.6,n,n,50.5,n,n
SMILES,CHO-K1 Ca antag,CHRM1 agonist,M1 ag parental,CHRM1 antagonist,CHO-K1 Ca PAM,M1 PAM
COc1ccccc1OCC(=O)Nc1cccc(-c2nnc(-c3ccco3)o2)c1,n,n,n,24.5,n,n
O=C(Nc1cccc(-c2nc3ccccc3s2)c1)c1cccs1,n,n,n,30,n,n
Cn1nc(-c2ccccc2)cc1NC(=O)[C@@H]1O[C@H](CO)[C@H](O)[C@H](O)[C@H]1O,n,n,n,n,n,n
Cc1ccccc1CS(=O)(=O)c1nnc([C@H](Cc2ccccc2)NC(=O)OC(C)(C)C)o1,n,n,n,n,n,n
Cc1ccc(S(=O)(=O)N2CCCC(C(=O)NCCc3ccc4c(c3)OCO4)C2)cc1 (stereo not drawn),24,n,n,n,n,n
CC(C)(C)OC(=O)N1CCC(C(=O)Nc2ccc(C(=O)N3CCCCC3)cc2)CC1,n,n,n,n,n,n
Cn1c(O)c(N=NC(=O)CNC(=O)c2cccnc2)c2ccccc21,n,n,n,n,n,n

# High-throughput results: PubChem BioAssay, The Scripps Research Institute Molecular Screening Center
